BRCA1 expr up – BRCA1 expression activation. 380,000 compounds, 1.1% hits. AID 624202. Potency, µM (doses to about 46.1 µM), most hits filed as activators. MCF7-BRCA1-FFLuc reporter, luminescence, 48 h; response scale: scaled: vehicle 0%, 10 µM genistein 100%; further: nearly all actives have a fitted effect of over 80% in size
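First, MCF7-BRCA1-FFLuc cells (2000/well) attach for 2 h; next, compounds are pin-added and incubated 48 h at 37 °C; finally, luciferase reagent is added and luminescence read after 15 min.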
RGS4 inh – human RGS4 inhibition | P49798 | Transcreener GDP fluorescence polarization, RGS4-accelerated GTP hydrolysis | Potency, µM (doses to about 114 µM), most hits filed as inhibitors | 390,000 compounds, 0.039% hits; further: nearly all actives have a fitted effect of over 75% in size
Target sequence (P49798 whole entry, looked up): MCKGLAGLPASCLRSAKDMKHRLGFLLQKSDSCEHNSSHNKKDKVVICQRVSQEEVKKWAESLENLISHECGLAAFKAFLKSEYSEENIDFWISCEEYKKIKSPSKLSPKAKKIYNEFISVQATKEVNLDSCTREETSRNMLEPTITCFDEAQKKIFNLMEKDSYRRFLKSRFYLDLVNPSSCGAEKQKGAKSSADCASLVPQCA
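MLSMR compounds (23 nl, pin-transferred) preincubated 10 min at room temperature with a 500nM (2x) first reagent, then RGS4 at 900nM (2x) plus Transcreener GDP mix added; fluorescence polarization (620/688 nm) read before and after 90 min at 30 °C.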
DRD3 antagonist – antagonists of human D3 dopamine receptor; max response, negative = inhibition, %; 360,000 compounds, 2.5% hits; P35462; AID 652054; D3R cells, DiscoveRx beta-arrestin luminescence, antagonist mode; hits give low values; in the data active means max response below about -50%; inconclusive means no clear call, values can overlap the other calls
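Cells plated overnight at 1500 cells/well, then exposed to library compounds with dopamine controls for 90 minutes at 37 degrees C. DiscoveRx reagent added for 30–60 minutes at room temperature; luminescence read, quantitative HTS format.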
PTHR1 ag – activates the human parathyroid hormone receptor PTHR1 | Q03431 | HEK293 GP2 PTHR1 cells, GloSensor cAMP luminescence, 1 h | Potency, µM (highest dose often 115 µM), most hits filed as activators | 410,000 compounds, 0.075% hits | AID 743266; further: nearly all actives have a fitted effect of over 55% in size
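HEK-293-derived GP2 cells expressing PTHR1 and a GloSensor cAMP reporter, 3,000/well, plated overnight, given luciferin plus IBMX (each 0.5 mM as added) for 1 h at 37 °C, then compound for 1 h at 37 °C. Luminescence was read after 15 min at room temperature.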
B2AR arrestin – recruits beta-arrestin to the human beta2-adrenergic receptor. P07550. beta-arrestin recruitment to beta2AR, cell-based reporter. Potency, µM (highest dose often 46.1 µM), hits mostly activators. 330,000 compounds, 0.02% hits; further: nearly all actives have a fitted effect of over 65% in size
Target sequence (P07550 whole entry, looked up): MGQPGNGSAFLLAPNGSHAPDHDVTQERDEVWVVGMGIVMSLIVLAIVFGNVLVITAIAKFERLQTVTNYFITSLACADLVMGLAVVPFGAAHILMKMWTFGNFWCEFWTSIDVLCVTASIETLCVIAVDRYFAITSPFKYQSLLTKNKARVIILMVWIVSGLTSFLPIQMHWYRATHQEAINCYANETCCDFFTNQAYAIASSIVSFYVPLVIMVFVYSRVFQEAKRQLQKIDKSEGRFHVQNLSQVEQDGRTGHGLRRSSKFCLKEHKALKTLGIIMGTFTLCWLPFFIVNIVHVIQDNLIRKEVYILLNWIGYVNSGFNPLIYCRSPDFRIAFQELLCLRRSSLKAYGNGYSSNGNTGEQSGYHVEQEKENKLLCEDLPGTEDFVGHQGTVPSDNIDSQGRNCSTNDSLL
DRD3 agonist – agonists of human D3 dopamine receptor; 410,000 compounds, 0.58% hits; max activation, %; AID 652048; P35462; D3R DiscoveRx beta-arrestin cells, luminescence, 90 min; in the data active means max activation above about 30%
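Agonist-mode cell screen: cells plated at 1500/well and incubated overnight at 37 °C, then exposed to library compounds for 90 min at 37 °C. Detection reagent was added for 30–60 min at room temperature, and luminescence was read.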
Numbers stand for hits; - = inactive; ? = inconclusive; . = no result given; [ ] = dose if it differs, or a comment. A selection: hits, their analogues and other compounds. The true share with any hit is near 3.7%. Unless noted, the call rests on the fitted dose curve; in most records, active means well fitted curve in the direction sought with a large enough effect; inconclusive means small, poorly fitted or top-dose-only effect, or another doubt; inactive means no such curve, though single readings can be large; an effect the other way counts as inactive or inconclusive.

SMILES	BRCA1 expr up	RGS4 inh	DRD3 antagonist	PTHR1 ag	B2AR arrestin	DRD3 agonist
CC(C1CC2CCC1C2)N1CC(O)=C(c2nc3ccccc3[nH]2)C1=N (stereo unspecified)	-	-	-	-	-	-
O=C(NNC(=O)c1ccc(NC(=O)C2CC2)cc1)c1ccc(F)cc1	-	-	-	-	-	-
Cc1ccc(C)c(CN2CCC(n3nccc3NC(=O)CCCc3ccccc3)CC2)c1	-	-	-65	-	-	-
O=C(Nc1ccccc1)c1ccc(NC(=O)C2CC2)cc1	3.98µM	-	-	-	-	-
O=C(Nc1ccn(CCCNCCN2CCOCC2)c(=O)n1)OCc1ccccc1	-	-	-	-	.	-
c1ccc2c(-c3cc(NCc4ccncc4)n4nccc4n3)cccc2c1	-	.	-	-	.	-
C=CCc1c(OC)ccc2ccc(=O)oc12	-	-	-57	-	-	-
CSCC[C@H](NC(=O)c1ccc(Cl)c([N+](=O)[O-])c1)c1nc2ccccc2[nH]1	-	-	-94.7	-	-	-
CC(=O)Nc1ccc(NC(=O)CN2CCN(c3cccc(C(F)(F)F)c3)CC2)cc1	-	-	-80	-	-	-
CCOC(=O)C1(CCOc2ccccc2)CCN(Cc2cccc(OCCO)c2)CC1	-	-	-	-	-	-
C=CCNC(=O)c1onc(CCl)c1C(=O)OC	-	-	-	-	-	65.2
CO/N=C(\C(=O)N[C@@H]1C(=O)N2C(C(=O)OCOC(=O)C(C)(C)C)=C(/C=C\c3scnc3C)CS[C@H]12)c1csc(N)n1	.	.	.	.	.	-
COc1ccc(-c2csc(Nc3ncccc3C)n2)cc1OC	2.8µM	-	-	-	-	-
O=C1c2ccccc2C(=O)N1CCCc1c[nH]c2ccccc12	-	-	-	-	-	-
COCCNC(=O)c1c(CS(=O)(=O)c2ccccc2)noc1C(=O)NCc1ccccc1	-	-	-	-	-	36
Cc1ccccc1OCC(=O)Nc1ccc(N2CCN(C(=O)c3ccco3)CC2)cc1	-	-	-	-	-	-
COc1cccc(-c2nn(C)c3sc(C(=O)NCCc4ccc(Cl)cc4)cc23)c1	.	-	.	-	.	-
O=C(O)C=Cc1ccc(Cn2ccnc2)cc1	.	2.7µM	.	.	.	.
CCOC(=O)c1cccc(NC(=O)C(CC(C)C)N2Cc3ccccc3C2=O)c1 (stereo unspecified)	.	-	.	-	.	-
CC(C)C(=O)Nc1ccc2c(c1)nc(CCN1CCN(c3ccccn3)CC1)n2C	-	-	-	-	-	61.8
Clc1cccc(Cl)c1OCCCCN1CCCCC1	-	-	-	-	-	-
O=C(CCCc1ccccc1)Nc1ccnn1C1CCN(Cc2ccccc2F)CC1	-	-	-	-	-	-
Cc1ccnc(NS(=O)(=O)c2ccc(NC(=O)C3C4C=CC(C4)C3C(=O)O)cc2)n1 (stereo unspecified)	-	-	-	-	-	-
Cc1ccc(NC(=O)C(=O)NC2CCCCC2)cc1	1.26µM	-	-	-	-	-
c1ccc(CN=C2CCCc3ccccc3N2)cc1	-	.	-	-	.	-
SMILES	BRCA1 expr up	RGS4 inh	DRD3 antagonist	PTHR1 ag	B2AR arrestin	DRD3 agonist
Cn1cnc([N+](=O)[O-])c1S(=O)(=O)Oc1cccc2ccccc12	-	?	-97	-	.	-
COc1ccc(N2CCN(C(=O)CN3C(=O)NC4(CCCc5ccccc54)C3=O)CC2)cc1 (stereo unspecified)	-	-	-73.6	-	-	-
O=C(COc1ccc(Cl)cc1)Nc1cc(-c2ccccc2)no1	.	-	.	-	.	-
O=C(c1ccc2c(c1)OCO2)C1CCCN(Cc2ccc(OC(F)F)cc2)C1 (stereo unspecified)	-	-	-76.3	-	-	-
COc1cccc(C(c2nnnn2C(C)(C)C)N2CCN(C3CCCCC3)CC2)c1OC (stereo unspecified)	-	-	-	-	-	-
CCN(C(=O)CSc1nnc(Nc2ccccc2)s1)C1CCS(=O)(=O)C1 (stereo unspecified)	-	-	-	-	-	-
Cc1cc(OCC(O)CN2CCN(c3ccccn3)CC2)cc(C)c1Cl (stereo unspecified)	-	-	-	-	-	51
COc1ccc(C(=O)Cc2nnc(C)s2)cc1	7.1µM	-	-	-	-	-
CCOC(=O)Cc1csc(NC(=O)c2csc3c2CCCC3)n1	-	-	-63.4	-	-	-
OC(COCc1ccc(Cl)cc1)CN1CCN(c2ccccn2)CC1 (stereo unspecified)	-	-	-	-	-	59
CCc1ccc(OCC(=O)N(Cc2ccc(C)o2)C2CCS(=O)(=O)C2)cc1 (stereo unspecified)	.	-	.	-	.	-
COc1ccccc1NC(=O)C(=O)N/N=C(\C)CC(=O)Nc1ccccn1	-	-	-	-	-	-
COc1ccc(C(C)=O)cc1CSC(=N)N	-	-	-54.1	-	-	-
Cc1c(Cl)cccc1N1CC(c2nc3ccccc3n2Cc2ccccc2F)CC1=O (stereo unspecified)	.	-	.	-	.	-
COc1cccc(C(C(=O)NCc2ccco2)N(C(=O)Cn2nnc3ccccc32)C2CC2)c1OC (stereo unspecified)	-	-	-53.3	-	-	-
Cc1ccc(-n2cc(CN3CCC(CO)(Cc4ccccc4)CC3)cn2)cc1	.	.	.	.	-	.
CCN(CC)S(=O)(=O)c1ccc(Cl)c(C(=O)NC2CCN(Cc3ccccc3)CC2)c1	-	-	-65	-	-	-
CCc1ccc(-c2nc(CN3CCC(C(=O)N4CCN(c5ccccn5)CC4)CC3)c(C)o2)cc1	-[1.84 µM]	-	-	-	-	-
CCCCN(C)Cc1c(O)ccc2c(=O)c(-c3ccccc3OC)coc12	-	-	-	-	-	-
O=C(O)c1cccnc1Sc1ccc(Cl)cc1	-	-	-	50.1µM	-	-
CC1CCN(C(=O)c2ccc3ccccc3c2)CC1	2.5µM	-	-	-	-	-
COC1=CC(=O)c2c(ccc3ncnc(N)c23)C1=O	-	-	-65	-	.	-
CCCCn1nnc(NC(=S)NC(=O)c2ccc(-c3cccc(Cl)c3Cl)o2)n1	-	-	-70.8	-	-	-
Cc1ccccc1C(=O)NC1CC2CCCC(C1)N2Cc1ccccc1 (stereo unspecified)	-	-	-84.7	-	-	-
CN(C(=O)c1ccco1)c1nc(-c2ccc(Cl)cc2)cs1	10µM	-	-	-	-	-
CCCCC(=O)NNC(=S)NC(=O)CCC	-	?	-58	-	-	-
Nc1nc(CN2CCN(Cc3ccccc3)CC2)nc(Nc2ccccc2)n1	-	-	?	-	-	-

High-throughput results deposited in PubChem BioAssay by National Center for Advancing Translational Sciences (NCATS).
